A word on the inhibition: it is the drop in the measured response relative to a control, in per cent.

The campaign covered roughly 2,500 compounds. About 1,100 (44%) were called active.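 Rule for the calls: active = inhibition above 50% at 4 µM in the single-point screen; inactive = inhibition of 50% or less.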 The set was probably picked from earlier hits. The list shows a part of the results.

This test can be described thus: blockers of TNF-a NF-kB luciferase induction – cell-based, HEK293T NF-kB-Luc, luminescence, selectivity assay for NOD1/NOD2 signaling inhibitor project, primary screen (AID 1852). The note with it: TNF-a induced, 14 h, at 4 µM, hits give high values.
Turning to `COc1ccc(/C=C2\SC(=S)N(CCCC(=O)NNC(=O)c3ccccc3O)C2=O)cc1`, the inhibition is 35.4% (inactive).

Regarding `Cc1ccc(C(=O)N/N=C/c2ccc([N+](=O)[O-])s2)cc1`, the inhibition is 66.9% (active).

For `COc1ccc(C(=O)NC2CCCc3c2cnn3-c2ccccc2F)cc1OC` (stereo unspecified), the inhibition was 33.4% (inactive).

As for `CC[C@@]1(O)C(=O)OCc2c1cc1n(c2=O)Cc2cc3c(N)cccc3nc2-1`, the inhibition is 88.3% (active).

As to `CC(C)Cc1ccc(C(C)C(=O)Nc2cccnc2)cc1` (stereo unspecified), the inhibition was 22.5% (inactive).

As for `O=C(c1ccc(S(=O)(=O)c2ccc(F)cc2)c([N+](=O)[O-])c1)N1CCCCCC1`, the inhibition was 27.8% (inactive).

As for `CCC(C)(C)c1ccc(OCCCC[n+]2cccc(C)c2)c(C(C)(C)CC)c1`, the inhibition is 41.5% (inactive).

With `Cc1cccc(CN2CCN(C(=O)CCl)CC2)c1`, the inhibition is 36% (inactive).

As for `Cc1nc2cc(NC(=O)c3ccc([N+](=O)[O-])s3)ccc2s1`, the inhibition is 31.8% (inactive).

Turning to `Cc1cc(C(=O)NC2CCCc3c2cnn3-c2ccc(C(C)(C)C)cc2)nn1C` (stereo unspecified), the inhibition was 68.8% (active).

For `Cc1oc(-c2cc(F)ccc2F)nc1CN1CCN(c2ncnc3ccccc23)CC1`, the inhibition is 104% (active).

Regarding `O=C(O)COc1ccc(-c2nccc(-c3ccccn3)n2)cc1`, the inhibition was 43.3% (inactive).

With `CCn1c(/C=C/c2cc(Br)ccc2O)nc2ccccc2c1=O`, the inhibition was -6.3% (inactive).

Consider `O=C(NC1CCCCC1)c1sc(=S)n2c1[nH]c(=O)c1ccccc12`, for which the inhibition is 85.3% (active).

Turning to `COc1ccc(NS(=O)(=O)c2ccc(-c3coc(C)n3)cc2)cc1OC`, the inhibition was 47.8% (inactive).

Consider `COc1ccc(C(=O)O/N=C(\N)c2ccc(Br)cc2)cc1`, for which the inhibition was -10.5% (inactive).

As to `CCCCCCCn1c2c(c(=N)c3c1CCC3)CCCC2`, the inhibition was 76.9% (active).

Turning to `Fc1cc(F)c2nc(Nc3nc4c(F)cccc4s3)sc2c1`, the inhibition is -17.5% (inactive).

Regarding `Cc1cccc(NC2=C/C(=N/S(=O)(=O)c3cccs3)c3ccccc3C2=O)c1`, the inhibition is 63.9% (active).

Consider `CN(C(=O)/C=C/c1ccc([N+](=O)[O-])s1)c1ccccc1`, for which the inhibition was 37.1% (inactive).

Consider `Cn1c(O)c(N=NC(=S)Nc2ccccc2F)c2cc(S(=O)(=O)N3CCOCC3)ccc21`, for which the inhibition was 12.5% (inactive).

Regarding `CCOC(=O)c1c(C)nc2sc3c(=O)n(-c4ccc(C(C)=O)cc4)nnc3c2c1-c1ccc(OC)cc1`, the inhibition was 5.1% (inactive).

Consider `O=C(NCCc1ccccc1)c1ccc2c(c1)OCCO2`, for which the inhibition is 48.5% (inactive).

For the compound `O=C(c1cn(-c2ccccc2)nc1-c1ccccc1)n1nnc2ccccc21`, the inhibition was 27.6% (inactive).

For `CCSc1nnc(Cc2cc(=O)[nH]c(=O)[nH]2)n1-c1cc(C)ccc1C`, the inhibition is 16.9% (inactive).

Consider `O=C1C(Cl)=C(Nc2ccc(O)cc2)C(=O)c2ccccc21`, for which the inhibition was 30.4% (inactive).

As to `Cc1ccc(C(=O)NC(C#N)=C(Cl)Cl)cc1`, the inhibition was 94.7% (active).

As to `COc1ccc(-c2csc3ncnc(NCCN4CCOCC4)c23)cc1`, the inhibition is 89.9% (active).

For the compound `Cc1ccc2oc(Nc3nc(-c4ccccc4)cc(=O)[nH]3)nc2c1`, the inhibition was 93% (active).

As to `CCCCC(=O)/C=C/n1c(=S)oc2ccccc21`, the inhibition is -6.6% (inactive).

Consider `COc1cc(/C=C2/CCc3ccccc3C2=O)cc(OC)c1OC`, for which the inhibition was -23.8% (inactive).

Regarding `COc1ccc(NC(=O)c2cc(-c3ccco3)nc3ccccc23)cc1S(=O)(=O)N1CCOCC1`, the inhibition was 45.6% (inactive).

As to `COc1ccc(NC(=O)/C(Cl)=C(/Cl)S(=O)(=O)Cc2ccc(C)cc2)cn1`, the inhibition is 108% (active).

For `COc1ccccc1/C=C/C(=O)c1c2c(c(C)[nH]c1=O)CCCC2`, the inhibition is 80.6% (active).

Consider `CCN1/C(=C/c2ccc3cccc(C)c3[n+]2CC)Sc2ccccc21`, for which the inhibition is 61.9% (active).

As to `Cn1c2c(c(=O)n(C)c1=O)C(C(F)(F)F)(C(F)(F)F)N=C(c1ccc(Cl)cc1)N2`, the inhibition is 73.2% (active).

`CN(C)/C=C/c1c([N+](=O)[O-])c2ccc(O)cc2n1-c1ccccc1`: the inhibition was 83.5% (active).

As for `Cc1ccc(NC(=O)C2=C(c3ccccc3)S(=O)(=O)CCS2(=O)=O)cc1`, the inhibition was 65% (active).

Take `O=C(N/N=C/c1c(O)ccc2ccccc12)c1ccc(CO)nc1`: the inhibition was 96.6% (active).

Consider `c1ccc2c(c1)ncn2-c1ccc(-c2ccnc(-c3ccncc3)n2)cc1`, for which the inhibition was 59.7% (active).

Turning to `Cc1cc(C)nc(SC2=CS(=O)(=O)c3ccccc32)n1`, the inhibition was 14.1% (inactive).

In the case of `CC(=O)N(c1ccccc1Cl)S(=O)(=O)c1ccc(Cl)cc1`, the inhibition was 9.8% (inactive).

As for `CNC(=S)N(CCc1c(C)[nH]c2ccc(Cl)cc12)Cc1cc(OC)c(OC)c(OC)c1`, the inhibition was 36.1% (inactive).

With `Cc1onc(-c2c(F)cccc2Cl)c1C(=O)Nc1nnc(C(F)(F)F)s1`, the inhibition is 48.9% (inactive).

`Cc1ccc(C)c(S(=O)(=O)Nc2cc(SCC(=O)O)c(O)c3ccccc23)c1`: the inhibition is 105% (active).

On to `CC(C)C(=O)N1CCN(c2ccc(NC(=O)c3ccc4c(c3)OCCO4)cc2Cl)CC1`, for which the inhibition was 80.5% (active).

In the case of `CC(C)Cn1c(N)c(C(=O)COC(=O)CC23CC4CC(CC(C4)C2)C3)c(=O)n(C)c1=O`, the inhibition is 26.6% (inactive).

For `Clc1ccccc1C1=Nn2c(nnc2-c2ccncc2)SC1`, the inhibition is 84.4% (active).

In the case of `O=c1cc(-c2ccccc2)nc2c(-c3ccccc3)c(C(F)(F)F)[nH]n12`, the inhibition is 73.9% (active).

For `CCCCNC(=O)c1sc(=S)n2c1[nH]c(=O)c1ccccc12`, the inhibition is 69.9% (active).

For the compound `O=C(NCc1ccccc1)c1ccc(C2SCC(=O)N2Cc2ccccc2)cc1` (stereo unspecified), the inhibition was 33.1% (inactive).

Consider `Cc1ccc(C(=O)N/N=C/c2c(O)ccc3ccccc23)cn1`, for which the inhibition is 73.2% (active).

Turning to `CCCc1cc(=O)n2[nH]cc(-c3ccc(Cl)cc3)c2n1`, the inhibition was 101% (active).

In the case of `C/C(=N\NC(=O)c1nnn(-c2nonc2N)c1CN1CCCCC1)c1ccccc1O`, the inhibition is 64.6% (active).

For the compound `CCS(=O)(=O)c1ccc2oc(SCC(=O)NCc3ccccc3)nc2c1`, the inhibition is 36.5% (inactive).

Turning to `COc1cc(OC)c(OC)cc1/C=C1\CC(C)C/C(=C\c2cc(OC)c(OC)cc2OC)C1=O` (stereo unspecified), the inhibition is 32.3% (inactive).

For the compound `CCc1ccc(-c2cc(C)no2)cc1S(=O)(=O)NCCCN1CCN(c2ccccc2)CC1`, the inhibition is 28.3% (inactive).

Take `C=CC[n+]1c(/C=C2\C=Cc3cc(C)ccc3N2CC)ccc2ccccc21`: the inhibition was 74.1% (active).

`C=C(C(=O)c1ccccc1)C(C)CC(=O)c1ccccc1` (stereo unspecified): the inhibition is -8.9% (inactive).

`COCCN(CCOC)S(=O)(=O)c1ccc(C(=O)Nc2nc(C)c(C(C)=O)s2)cc1`: the inhibition is -3.7% (inactive).

Consider `Oc1nc(Nc2cccc(Cl)c2)sc1/C=C1\C=Nc2ccccc21`, for which the inhibition was -12.4% (inactive).

In the case of `CC1=NN(c2ccc(Cl)cc2)C(=O)C1C(c1ccccc1O)c1c(C)[nH]n(-c2ccc(Cl)cc2)c1=O` (stereo unspecified), the inhibition is -30.7% (inactive).

Turning to `CCN(CC)S(=O)(=O)c1ccc(C(=O)Nc2ccc(Cc3ccncc3)cc2)cc1`, the inhibition was 63% (active).

For the compound `C=CCn1c(SCC(=O)Nc2sccc2C(N)=O)nc2sc(CC)cc2c1=O`, the inhibition was 44.9% (inactive).

For the compound `COc1ccc(N2CCN(c3cc(=O)n(Cc4ccc(F)cc4)c(=O)[nH]3)CC2)cc1`, the inhibition is 6.1% (inactive).

With `Cc1ccc(OCCN2CCN(c3ncnc4sc(C)c(C)c34)CC2)cc1`, the inhibition was 63% (active).

Regarding `Nc1ncnc(N2CCc3ccccc32)c1[N+](=O)[O-]`, the inhibition was 99.8% (active).

As for `COc1ccc(CCNc2oc(COc3ccccc3Cl)nc2C#N)cc1OC`, the inhibition was 11.6% (inactive).

`COCCn1c(C)cc(C(=O)CSc2ncnc3sc4c(c23)CCC4)c1C`: the inhibition was 14.2% (inactive).

As to `O=C(COC(=O)/C=C/C(=O)OCC(=O)Nc1ccccc1F)Nc1ccccc1F`, the inhibition was 33.2% (inactive).

On to `CCOC(=O)C1CCN(S(=O)(=O)c2ccc3c(c2)N(C(C)=O)CC(C)S3)CC1` (stereo unspecified), for which the inhibition is 5.4% (inactive).

Turning to `CCN(CC)S(=O)(=O)c1cccc(NC(=O)CNc2cccc(S(=O)(=O)N3CCCC3)c2)c1`, the inhibition was 41.7% (inactive).

For `O=C(COc1ccc(C(=O)c2ccccc2)cc1)Nc1cccnc1`, the inhibition was 46.8% (inactive).

Turning to `CCOc1ccc(C(=O)/C=C/c2cc(OC)c(OC)c(OC)c2)cc1`, the inhibition was 9.7% (inactive).

Turning to `COc1ccc(C2=Nn3c([n+](C)c4ccccc43)SC2)cc1`, the inhibition is 32.8% (inactive).

On to `COc1ccc(-c2cc3nc(C)n(N)c(=O)c3s2)cc1`, for which the inhibition was 78.3% (active).

Consider `COc1cccc(/C=C/C(=O)c2ccc(NS(=O)(=O)c3ccc(C)cc3)cc2)c1`, for which the inhibition was 4.1% (inactive).

For `Cc1cc(C)cc(NC(=O)/C=C/c2ccc([N+](=O)[O-])s2)c1`, the inhibition was -10.2% (inactive).

On to `COc1cc(-c2cc(C(=O)Nc3ccc(N4CCOCC4)cc3)c3ccccc3n2)cc(OC)c1OC`, for which the inhibition was 21.8% (inactive).

In the case of `O=C(NC(Nc1nc2ccc([N+](=O)[O-])cc2s1)(C(F)(F)F)C(F)(F)F)c1ccccc1Cl`, the inhibition is 85% (active).

Consider `Cc1ccc(Cl)cc1N1CCN(C(=O)c2cc3c(=O)[nH]c4ccccc4c3n2C)CC1`, for which the inhibition was 89.7% (active).

Regarding `O=C(/C=C/c1ccco1)NCC1COc2ccccc2O1` (stereo unspecified), the inhibition was -14.9% (inactive).

On to `Cc1ccc(NC(=O)c2ccc(S(=O)(=O)NCC3CCCO3)cc2)cc1C` (stereo unspecified), for which the inhibition is 4.7% (inactive).

For the compound `COc1cc(/C=C/c2ccc3cccc(O)c3n2)cc(OC)c1OC`, the inhibition was 105% (active).

For the compound `CCN(CC)c1nc(N2CCOCC2)nc2ccccc12`, the inhibition is 2% (inactive).

With `CN(C)S(=O)(=O)c1ccc(C(=O)Nc2nc(-c3cc4ccccc4o3)cs2)cc1`, the inhibition is 36.3% (inactive).

As to `O=[N+]([O-])c1nn(-c2ccc3c(c2)OCCO3)n(O)c1=Nc1ccccc1`, the inhibition is 38% (inactive).

Take `Cc1ccc2cccc(NS(=O)(=O)c3ccccc3)c2n1`: the inhibition was 62.8% (active).

Take `O=C1/C(=C\c2cccc([N+](=O)[O-])c2O)SC(=S)N1Cc1ccccc1`: the inhibition was 14.2% (inactive).

Consider `CC1=C/C(=N\OS(=O)(=O)c2ccccc2)C=CC1=O`, for which the inhibition is 57.4% (active).

As for `Cc1ccc(C(C)C)c(OCc2ccc(C(=O)N/N=C/c3cccc(O)c3O)cc2)c1`, the inhibition was 17.2% (inactive).

These data come from PubChem BioAssay AID1852 (Sanford-Burnham Center for Chemical Genomics, 2009).
